Screens as filed in PubChem BioAssay.
G9a block – blocks human histone lysine methyltransferase G9a; Q96KQ7; G9a H3K9 monomethylation, AlphaScreen, 2 h; Potency, µM (doses to about 102 µM), usual class: inhibitors; hit rate 8.8% among 350,000; also: nearly all actives have a fitted effect of over 75% in size
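Signal arises when biotinylated H3K9 peptide, once monomethylated, bridges streptavidin donor and antibody-captured acceptor beads. Enzyme at 20 nM was preincubated 15 min with test compounds; peptide 500 nM and SAM 20 uM then reacted for 2 h.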
VDR inhibitor – inhibitors of human vitamin D receptor; VDR-SRC2-3 peptide fluorescence polarization, 2 h; hit rate 0.93% among 400,000; Potency, µM, actives largely listed as inhibitors
Target sequence (P11473 whole entry, looked up): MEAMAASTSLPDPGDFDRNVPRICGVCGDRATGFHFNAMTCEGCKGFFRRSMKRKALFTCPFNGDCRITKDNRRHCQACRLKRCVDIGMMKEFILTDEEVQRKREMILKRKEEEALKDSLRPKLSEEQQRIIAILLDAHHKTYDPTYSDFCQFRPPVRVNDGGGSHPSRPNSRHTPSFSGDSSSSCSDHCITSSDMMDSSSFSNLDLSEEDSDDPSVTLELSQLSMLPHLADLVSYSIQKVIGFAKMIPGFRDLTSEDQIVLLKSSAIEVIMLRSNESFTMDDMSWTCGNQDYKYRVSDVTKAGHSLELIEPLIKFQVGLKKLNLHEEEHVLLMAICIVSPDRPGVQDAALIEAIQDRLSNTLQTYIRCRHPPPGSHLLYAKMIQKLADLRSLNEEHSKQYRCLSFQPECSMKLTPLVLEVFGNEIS
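Reagent solutions, kept cold and dark, are dispensed first; compounds are then pinned in at 23 nl, plates briefly spun, and incubated 2 h at ambient temperature. Inhibition of VDR–SRC2-3 peptide binding is read by fluorescence polarization.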
Sfp inh – blocks B. subtilis Sfp PPTase activity; Q9F4F7; Biochemical Sfp PPTase activity, qHTS; Potency, µM, actives largely listed as inhibitors; hit rate 3.5% among 310,000; AID 1490;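 also: the enzyme is Sfp with the accession as filed and its product quenches rhodamine fluorescence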
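Reaction rates are the 30-min fluorescence difference (ex 525, em 598 nm) in wells containing 15 nM Sfp, 5 uM rhodamine-CoA and 12.5 uM BHQ-2-YbbR at pH 7.6 with 10 mM MgCl2.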
ALOX12 inh – inhibitors of human 12S-lipoxygenase ALOX12. P18054. purified 12hLO, xylenol orange hydroperoxide absorbance. Potency, µM (series often up to 108 µM), most hits filed as inhibitors. hit rate 1.1% among 580,000
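Hydroperoxide product was detected by ferrous iron/xylenol orange as the 573 to 405 nm absorbance ratio. Arachidonic acid at 40 uM (final) was turned over for 30 min at room temperature by 150 nM human 12hLO, pH 7.0 Hepes buffer, after 15 min compound preincubation.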
Glioma ERSR ind – ER stress response induction in glioma; U87-MG GRP78 promoter luciferase reporter, 16 h; Potency, µM, hits mostly activators; hit rate 0.02% among 420,000; also: series mostly up to about 76 µM; nearly all actives have a fitted effect of over 35% in size
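ERSR induction read as luciferase luminescence (Bright-Glo, 10 min at room temperature) in stably transfected human U87-MG glioma cells exposed to compounds for 16 h, using GRP78 as sensor.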
A number is an active result; 0 = inactive; ? = inconclusive; - = no result shown; [ ] = another dose, or the depositor's remark. The entries come from a sample that favours hits as a whole. Calls follow the shape of the dose curve; as a rule, active = well fitted curve in the direction sought with a large enough effect; inconclusive = small, poorly fitted or top-dose-only effect, or another doubt; inactive = no such curve, though single readings can be large; an effect the other way counts as inactive or inconclusive.

SMILES	G9a block	VDR inhibitor	Sfp inh	ALOX12 inh	Glioma ERSR ind
Cn1ccc(C(=O)N2CCC3(CC2)OC(=O)N(Cc2ccccc2C#N)C3(C)c2ccccc2)n1 (configuration not stated)	-	-	-	0	-
S=C(Nc1ccc(Cl)cc1)Nc1cccc2cnccc12	44.7µM	?	?	?	0
CCC1CCCCN1C(=O)C1=CC(c2ccc(C)cc2)=NS(=O)(=O)N1C (configuration not stated)	-	-	-	0	-
CC(=O)Nc1ccc(-c2nc(C)c(C(C)=O)n2O)cc1	?	0	0	0	0
Clc1nc(Cl)nc(N(c2ccccc2)c2ccccc2)n1	50µM	0	0	?	0
O=C(N/N=C/c1ccc(N2CCOCC2)s1)c1ccc(O)cc1	-	-	-	?	0
COc1cccc(NC(=O)C2CCCN(C(=O)c3ccc(OC)c4ccccc34)C2)c1 (configuration not stated)	-	-	-	0	-
Nc1ccccc1Sc1ccc(C(=O)c2ccccc2C(=O)O)cc1[N+](=O)[O-]	20µM	0	?	?	0
O=C1CC(c2ccco2)CC2=C1C(c1ccccc1)n1nc(C(F)(F)F)nc1N2 (configuration not stated)	?	0	10µM	?	0
CC(NC(=O)c1cc2ccccc2oc1=O)C(=O)NCc1ccccc1 (configuration not stated)	-	-	-	0	-
c1coc(Cn2c(SCc3nc4ccccc4[nH]3)nnc2-c2cccs2)c1	50µM	0	0	0	0
CCC(=O)Nc1cccc(C2=NOC3(C2)C[C@@H](C(N)=O)N(C(=O)CC)C3)c1 (some centres not stated)	0	0	0	0	0
O=C(CCn1c2c(c3ccccc31)CCCC2)NNC(=O)c1ccc([N+](=O)[O-])cc1	15.8µM	0	0	0	0
O=C(C1CCCN(Cc2cc(Br)ccc2O)C1)N1CCCCC1 (configuration not stated)	25µM	0	0	0	0
CC/C(=N/Nc1cccc(Cl)c1)c1cnnc(SC)n1	0	0	0	?	0
O=C(Nc1cc(S(=O)(=O)N2CCOCC2)ccc1N1CCCC1)C1CC1	39.8µM	0	0	?	0
O=C(NCc1ccccn1)C1c2ccccc2C(=O)N(Cc2ccccc2)C12CCCCC2 (configuration not stated)	-	-	-	0	-
O=c1[nH]cnc(O)c1C(c1ccc2c(c1)OCO2)c1c(O)nc[nH]c1=O	50µM	0	0	0	0
Cc1ccc(NC(=S)NCC2(C)CC(NC(=S)Nc3ccc(C)cc3C)CC(C)(C)C2)c(C)c1 (configuration not stated)	-	-	-	7.08µM	-
O=C(NNC(=O)c1cc(O)c(O)c(O)c1)NC1CCCCC1	1.6µM	0	10µM	?	0
CCCc1noc(-c2ccn3c(CNC(=O)Cc4ccccc4Cl)nnc3c2)n1	-	-	-	44.7µM	-
O=c1c(Br)ccc(Br)cc1Br	-	10µM	-	0	0
CCC(=O)NNc1nc2c(C)cc(C)cc2s1	?	0	0	0	0
CCn1c(SCC(=O)c2cccs2)nnc1-c1ccco1	50µM	0	0	0	0
COc1ccc(N2CCN(C(=O)CNC(=O)c3ccc4ccccc4c3)CC2)cc1	0[2.33 µM]	?	-	0	0
SMILES	G9a block	VDR inhibitor	Sfp inh	ALOX12 inh	Glioma ERSR ind
CC1(C)Cc2c(C#N)c(SCC(=O)c3ccccc3)nc(N3CCOCC3)c2CO1	22.4µM	?	14.1µM	?	0
Cc1ccc2nc(C(C)(C)C)c(Cc3ccsc3)n2c1	-	-	-	6.31µM	0
Cc1nc(-c2cnccn2)n(CC(=O)Nc2ccc3c(c2)OCCO3)c(=O)c1C	-	-	-	0	-
S=c1[nH]nc(-c2cccnc2)n1/N=C/C=C/c1ccco1	-	0	16µM	?	0
CCOc1ccc(NC(=O)NC2CCN(c3nc4ccccc4s3)CC2)cc1	-	-	-	0	-
CCC(CC)c1nnc(NC(=O)CCS(=O)(=O)Cc2ccccc2)s1	17.8µM	0	63.1µM	?	0
COc1ccc(-n2c(Cc3cccn3C)nnc2SCC(N)=O)cc1	50µM	0	?	0	0
O=C(Nc1cccc(-c2csc(Nc3ccccc3)n2)c1)c1cc([N+](=O)[O-])cc(C(F)(F)F)c1	50µM	0	0	0	0
CCN(Cc1cccc(F)c1)C(=O)C1CCCO1 (configuration not stated)	-	-	-	0	-
CCOc1ccc2c(c1)cc(C(=O)N1CCCCC1)n2C	-	-	-	0	-
CCC(=O)Nc1cccc(NC(=S)NC(=O)c2ccccc2)c1	?	0	0	0	0
Cc1sc(NC(=O)COc2cccc(-n3cnnn3)c2)c(C#N)c1C	0	0	0	0	0
COc1ccc(NC(=S)NC(=O)c2ccc(Br)o2)cc1	0	0	?	0	0
O=[N+]([O-])c1cc(-c2nnc(Nc3ccc(O)cc3)c3ccccc23)ccc1N1CCOCC1	20µM	0	0	0	0
COc1ccc(-c2ccc(SCC(=O)NCc3ccco3)nn2)cc1	0	0	0	0	0
